# ssDAF-12 act – S. stercoralis DAF-12 nuclear receptor activators, primary screen, cell-based, luminescence, HEK293, GRIP1 co-expression, lit1-tk-luc. actives 1% (n = 370,000). activation, % at 6.8 µM. Nuclear hormone receptor DAF-12 (Strongyloides stercoralis). HEK293 ssDAF-12/GRIP1 lit1-tk-luc reporter; % of 3 µM dafachronic acid response;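 active = activation above the mean over all tested compounds plus 3 SD, cut at about 0.9% in these data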;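 also: 0% = DMSO-only wells and 100% = 3 µM delta7-dafachronic acid wells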
# DAX1 inh-1 – DAX1 (NR0B1) inhibitors on StAR promoter, primary screen, cell-based, luminescence, SF-1 (NR5A1), full-length DAX-1. AID 652010, 2013. inhibition, % at 6.8 µM. actives 1.1% (n = 370,000). HEK293T StAR-luciferase reporter, SF-1/DAX-1 repression relief;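 active = inhibition above the mean over all tested compounds plus 3 SD, cut at about 3.6% in these data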;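 also: 0% = DAX-1 cells with DMSO and 100% = cells lacking DAX-1 with DMSO; higher inhibition means more luminescence from relief of DAX-1 repression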
# hgDAF-12 ag – H. glycines DAF-12 receptor agonists, primary screen, cell-based, luminescence, HEK293, GAL4 fusion, UAS-luciferase; Nuclear hormone receptor DAF-12 (Heterodera glycines), GAL4 fusion; HEK293 GAL4-hgDAF12 UAS-luciferase reporter, agonist luminescence; normalized to butyrate control; activation, % at 6.8 µM; actives 1.8% (n = 370,000);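 active = activation above a cutoff set at the mean of all screened compounds plus 3 SD, cut at about 10% in these data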;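 also: 0% = DMSO wells and 100% = sodium butyrate wells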
# DAX1 inh-2 – DAX1 (NR0B1) inhibitors, primary screen, cell-based, HEK293, Gal4-DAX1, luciferase luminescence; Nuclear receptor subfamily 0 group B member 1 (Homo sapiens), P51843; inhibition, % at 6.75 µM; actives 0.99% (n = 340,000); HEK293 Gal4-DAX1 luciferase reporter;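 active = inhibition above the mean over all tested compounds plus 3 SD, cut at about 4.2% in these data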;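 also: 0% = DAX1-transfected cells with DMSO and 100% = empty-vector control cells with DMSO; inhibition shows as a rise in luminescence from relieved DAX1 repression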
# Rev-erbA mod – modulators of Rev-erb alpha DNA binding, primary screen, biochemical, FITC-DNA, fluorescence polarization, uHTS; actives 0.79% (n = 370,000); activity, % at 10 µM; Rev-erbα–FITC-DNA binding, 90 min; Nuclear receptor subfamily 1 group D member 1 (Homo sapiens), P20393;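 active = activity above about 14%, limit read from the data; passing the limit was not always enough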;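 also: 0% = DMSO wells with 35 nM protein and 100% = DMSO wells with 750 nM protein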
# Target sequence (P20393 whole entry, looked up): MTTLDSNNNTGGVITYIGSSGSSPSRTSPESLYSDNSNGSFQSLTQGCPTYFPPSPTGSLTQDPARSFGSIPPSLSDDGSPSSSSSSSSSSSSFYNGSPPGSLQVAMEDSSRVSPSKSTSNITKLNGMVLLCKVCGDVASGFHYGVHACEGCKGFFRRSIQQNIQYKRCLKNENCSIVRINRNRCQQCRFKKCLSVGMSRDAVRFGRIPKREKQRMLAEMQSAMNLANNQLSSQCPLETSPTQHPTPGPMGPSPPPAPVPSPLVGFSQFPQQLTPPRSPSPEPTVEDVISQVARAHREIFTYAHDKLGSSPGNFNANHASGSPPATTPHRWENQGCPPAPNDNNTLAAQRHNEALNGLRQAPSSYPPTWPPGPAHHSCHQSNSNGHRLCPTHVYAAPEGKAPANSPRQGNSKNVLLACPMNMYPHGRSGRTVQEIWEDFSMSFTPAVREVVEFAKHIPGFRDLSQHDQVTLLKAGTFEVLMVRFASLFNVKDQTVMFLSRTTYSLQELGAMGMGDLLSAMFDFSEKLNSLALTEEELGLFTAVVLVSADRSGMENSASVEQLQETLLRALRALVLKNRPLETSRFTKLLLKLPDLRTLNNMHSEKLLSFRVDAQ
# hcDAF-12 act – H. contortus DAF-12 nuclear receptor activators, primary screen, cell-based, luminescence, HEK293, lit1-tk-luc reporter. HEK293 hcDAF-12 lit1-tk-luc reporter; 0% DMSO, 100% Δ7-dafachronic acid. activation, % at 6.8 µM. actives 1.4% (n = 370,000). AID 652067, 2013;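 active = activation above the mean of all tested compounds plus 3 SD, cut at about 5.5% in these data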;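 also: 100% = response to 3 µM Δ7-dafachronic acid high control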
# * marks the source's active call; other numbers are inactive results; / = no result given. Hits are enriched below; roughly 4.8% of the tested compounds scored in any of these assays.
SMILES,ssDAF-12 act,DAX1 inh-1,hgDAF-12 ag,DAX1 inh-2,Rev-erbA mod,hcDAF-12 act
Nc1ncnc2c1ncn2[C@@H]1O[C@H](C(=O)N[C@@H](CCc2ccccc2)C(=O)N2CCN(C(=O)N3CCOCC3)CC2)[C@@H](O)[C@H]1O,-1.1,1.3,-2.8,/,2.8,-0.3
Cc1ccc(C(=O)CSc2nnc3ccccn23)c(C)c1,0.1,4.4*,10.7*,0.8,0.5,5.7*
CC1(C)C2CC[C@]3(C)C(CC=C4[C@@H]5C[C@@](C)(CO)[C@@H](O)C[C@]56C[C@@H](OC6=O)[C@]43C)[C@@]2(C)CC[C@@H]1O (stereo not given in full),-1.5,0.1,1.3,5.5*,-3.3,-1.5
CCn1c2ccccc2c2cc(C=NNC(=O)c3cc(-c4ccc(OC)cc4)n[nH]3)ccc21,-1.5,-1.5,-0.4,/,-7.0,-2.6
C#CCCCN([C@H](C(=O)OC)C(C)C)S(=O)(=O)c1ccccc1Br,-1.7,-0.8,3.1,/,-7.7,-3.3
C/C(=N\NC(=O)c1ccccc1N)c1ccc(NC(=O)Cc2ccccc2)cc1,0.7,1.8,8.3,6.9*,0.5,3.3
O=C(N/N=C/c1ccc(Br)s1)c1ccco1,-0.8,0.5,8.1,1.2,6.2,1.2
Cc1ccc(NC(=O)[C@@H]2CC(=O)O[C@@H]2c2ccccc2)cc1C,-2.0,-0.6,1.6,/,-6.8,0.5
CCCC1CCC2(CC1)CCC2OC(=O)Nc1ccc(F)cc1 (stereo not given),-1.6,/,2.5,/,4.4,-2.1
Nc1cccc(O)c1,-1.3,0.3,-2.1,0.5,-2.0,-1.5
O=C(COC(=O)C1COc2ccccc2O1)NC(=O)Nc1ccc2c(c1)OCCO2 (stereo not given),-0.1,-0.5,4.3,1.0,3.0,5.8*
O=C(CCc1nnc(CCCc2ccccc2)o1)NCCCC1CCCC1,-0.4,0.5,11.1*,0.2,1.9,0.9
O=C(Cc1nc(=O)c2ccccc2s1)Nc1ccccc1,0.4,3.3,10.9*,2.9,-4.1,5.9*
Cc1cc(NS(=O)(=O)c2ccc(NC(=O)Cc3ccccc3)cc2)no1,-0.8,-0.6,-1.8,/,-5.9,-1.5
Cc1nc2ccccc2n1C(=O)c1ccc(Cl)cc1[N+](=O)[O-],-1.2,0.0,-1.1,0.1,-4.0,5.8*
O=C(Nc1ccc(F)cc1F)C1(c2cccs2)CCOCC1,0.0,-0.7,0.1,4.5*,-3.3,-0.9
OC(c1ccccc1)(c1ccccc1)c1cnc2ccccn12,-1.3,/,-2.4,/,-3.4,-2.0
Cc1ccc(C2=NN=C(NC(=O)CSc3nncn3C)SC2)cc1,-1.4,-3.0,3.8,-1.1,5.7,0.4
Cc1ccccc1-c1nc(-c2cccnc2)no1,0.8,0.2,10.5*,1.9,0.7,6.1*
Nn1c(SCC(=O)Nc2ccc(C(=O)O)cc2)nnc1-c1ccco1,-1.0,-0.1,2.9,/,-1.5,-0.8
Cc1ccc(CSc2nc3c(c(=O)[nH]2)CCC3)cc1,-1.1,0.5,-2.3,0.6,2.0,1.7
COc1ccc2ccccc2c1-c1c(C(=O)c2ccc(Br)cc2)[nH]c(N)c1C(=O)NC1CCCCC1,-1.8,/,-0.1,/,8.9,-2.3
Cc1c(/C=C/C(=O)c2ccccc2O)cnn1C,0.1,2.6,13.2*,4.5*,5.5,4.0
CC(=O)c1c(C)[nH]c(C(=O)N(CCc2ccccc2)Cc2ccccc2)c1C,-0.7,-0.4,-2.3,-0.7,0.4,5.9*
CCN1C(=O)/C(=C/C=C2/Sc3ccccc3N2CCO)SC1=S,-1.2,1.8,-0.7,0.0,14.2,-0.3
SMILES,ssDAF-12 act,DAX1 inh-1,hgDAF-12 ag,DAX1 inh-2,Rev-erbA mod,hcDAF-12 act
O=C(CCN1C(=O)c2ccccc2C1=O)Nc1ccc(-c2nc3ccccc3s2)cc1,-0.6,2.5,3.4,1.4,2.1,2.1
Cc1ccc2nc(-c3cccc(Cl)c3)c(Cc3ccccc3)n2c1,-0.2,4.2*,11.9*,/,6.8,3.4
Cc1cccc(-c2cc3nc4c(c(N5CCC6(CC5)OCCO6)n3n2)CCCC4)c1,-1.2,1.1,-0.4,-1.3,-0.4,0.8
COc1cc2c(c(OC3OC(CO)C(O)C(O)C3O)c1)C(=O)CC(c1ccc(O)cc1)O2 (stereo not given),-0.9,-0.2,1.1,/,-0.5,-0.6
O=C(/C=C/c1ccc(F)cc1)N1CCc2ccccc2C1,-0.2,3.8*,4.8,0.5,5.0,3.5
c1ccc(-c2ccc3ncccc3n2)cc1,0.5,3.7*,8.4,/,2.6,2.0
O=C(O[C@H]1CC[C@@]23CCCN2C(=O)CCC[C@H]3C1)N1CCCC1,-1.2,/,0.2,/,-9.1,0.5
CC(=O)Nc1ccc(S(=O)(=O)NCC(=O)Nc2ccc3c(c2)OCO3)cc1,2.1*,-0.1,-1.5,-2.1,-1.2,-1.4
CCCOC(=O)c1ccc(NC(=O)CC(C)(C)C)cc1,0.1,3.8*,12.5*,2.4,-1.0,3.9
CSc1cccc(NC(=S)NN/C(=N/S(=O)(=O)c2ccccc2)N2CCCC2)c1,-1.1,1.0,7.7,/,-7.5,-1.8
Cc1c(Cl)cccc1N=c1c([N+](=O)[O-])nn(-c2ccccc2)n1O,0.3,-0.4,1.7,-0.2,10.2,5.6*
C=CCN1C(=O)/C(=C2/Sc3ccccc3N2CC)SC1=S,-0.5,0.1,0.1,-0.9,-3.6,-0.5
OCCc1c[nH]c2ccccc12,-1.6,-0.1,-1.6,4.5*,4.2,1.1
O=C(CC(C(=O)O)c1ccc(Cl)cc1Cl)c1ccc(Cl)cc1 (stereo not given),-1.1,0.0,0.2,1.3,-0.2,5.9*
O=C(Nc1nc(-c2ccc(Cl)s2)cs1)c1ccco1,-1.2,1.0,11.5*,3.1,/,0.9
Cc1cc2nc(-c3cccc(Br)c3)c(CC3CCCCC3)n2c(C)c1Br,1.6*,1.0,2.3,/,9.8,2.2
CC(COc1ccc(Cl)cc1)CN1CCC(C(O)(c2ccccc2)c2ccccc2)CC1 (stereo not given),-1.6,-1.2,1.9,/,2.6,0.7
Cc1onc(-c2ccccc2)c1C(=O)NNC(=O)c1ccccc1O,-0.7,-2.2,3.9,1.7,-2.2,1.2
CC(=O)N1N=C(c2ccc(Br)cc2)OC12CCCC2,-1.8,0.8,0.4,4.4*,0.1,-0.9

# Compound activity as filed in PubChem BioAssay.
